In PubChem BioAssay AID1159580 (chemical genetic matrix, 2015):
Values joined by “and” are separate entries in the source; they are usually repeats but may differ in a detail not shown here. Identical values can stand only once. Out of some 5,500 compounds screened, about 2,000 (36%) were called active. About 18% were inconclusive and are not listed. Rule as the data show it: active = normalized growth mostly below about 0.91 (no sharp cut-off); inconclusive = no clear call, values can overlap the other calls; inactive = mostly above about 0.92. The list shows a part of the results.

Assay: chemical genetic growth profiling, strain panel (AID 1159580);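 also: tested at 20 µM; growth read once vehicle control cultures reached saturation at 30 °C; 1 = growth at the plate median or of vehicle wells; lower values mean less growth of the strain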
Conditions: S. cerevisiae deletion strains, growth OD

Measured: normalized growth

CC1=CC2C(CC1=O)C(C)=CCC2C(C)C (configuration not stated)
active: locus YDL185W, strain tfp1, stronger effect = lower value 0.83 | locus YDL192W, strain arf1, stronger effect = lower value 0.769 | locus YDR392W, strain spt3, stronger effect = lower value 0.594 | locus YDR502C, strain sam2, stronger effect = lower value 0.895 | locus YEL061C, strain CIN8, stronger effect = lower value 0.911 | locus YGL086W, strain mad1, stronger effect = lower value 0.888 | locus YGR135W, strain pre9, stronger effect = lower value 0.881 | locus YKR001C, strain vps1, stronger effect = lower value 0.623 | locus YLR330W, strain CHS5, stronger effect = lower value 0.873 | locus YLR371W, strain rom2, stronger effect = lower value 0.841 | locus YLR418C, strain cdc73, stronger effect = lower value 0.687 | locus YMR223W, strain ubp8, stronger effect = lower value 0.901 | locus YNL071W, strain lat1, stronger effect = lower value 0.913 | locus YNR052C, strain pop2, stronger effect = lower value 0.895 | locus YOR184W, strain ser1, stronger effect = lower value 0.634 | locus YPL051W, strain arl3, stronger effect = lower value 0.886 | strain wtn01, stronger effect = lower value 0.898
0.905 (active) and 0.973 (inactive): locus YHR030C, strain SLT2, stronger effect = lower value
inactive: locus YAL021C, strain ccr4, stronger effect = lower value 1.02 | locus YAL026C, strain drs2, stronger effect = lower value 0.996 | locus YAL030W, strain snc1, stronger effect = lower value 1 | locus YBL061C, strain skt5, stronger effect = lower value 1.02 | locus YBR009C, strain hhf1, stronger effect = lower value 0.98 | locus YBR021W, strain FUR4, stronger effect = lower value 0.923 | locus YBR023C, strain chs3, stronger effect = lower value 0.992 | locus YBR171W, strain sec66, stronger effect = lower value 1 | locus YBR229C, strain ROT2, stronger effect = lower value 1.01 | locus YBR231C, strain swc5, stronger effect = lower value 0.998 | locus YBR279W, strain paf1, stronger effect = lower value 1 | locus YCL011C, strain gbp2, stronger effect = lower value 1.01 | locus YCL016C, strain dcc1, stronger effect = lower value 1.01 | locus YCL029C, strain bik1, stronger effect = lower value 0.976 | locus YCL061C, strain MRC1, stronger effect = lower value 0.991 | locus YCL069W, strain vba3, stronger effect = lower value 1.01 | locus YCR088W, strain abp1, stronger effect = lower value 1 | locus YDL005C, strain med2, stronger effect = lower value 1.02 | locus YDL035C, strain GPR1, stronger effect = lower value 0.96 | locus YDL040C, strain nat1, stronger effect = lower value 1.01 | locus YDL074C, strain BRE1, stronger effect = lower value 0.902 | locus YDL101C, strain DUN1, stronger effect = lower value 0.966 | locus YDR001C, strain nth1, stronger effect = lower value 0.996 | locus YDR069C, strain doa4, stronger effect = lower value 1.02 | locus YDR101C, strain arx1, stronger effect = lower value 0.929 | locus YDR137W, strain rgp1, stronger effect = lower value 0.896 | locus YDR159W, strain sac3, stronger effect = lower value 1.01 | locus YDR162C, strain NBP2, stronger effect = lower value 0.92 | locus YDR195W, strain ref2 0.977 | locus YDR297W, strain sur2, stronger effect = lower value 1.02 | locus YDR318W, strain mcm21, stronger effect = lower value 0.946 | locus YDR334W, strain swr1, stronger effect = lower value 1.01 | locus YDR335W, strain msn5, stronger effect = lower value 1.01 | locus YDR388W, stronger effect = lower value 0.987 | locus YEL003W, strain gim4, stronger effect = lower value 1.02 | locus YEL037C, strain rad23, stronger effect = lower value 0.997 | locus YEL061C, strain CIN8 (second series), stronger effect = lower value 1.01 | locus YER015W, strain faa2, stronger effect = lower value 1 | locus YER016W, strain bim1, stronger effect = lower value 1.01 | locus YER110C, stronger effect = lower value 1.01 | locus YER111C, strain swi4, stronger effect = lower value 0.996 | locus YER155C, strain BEM2 (second series), stronger effect = lower value 0.98 | locus YER155C, strain BEM2, stronger effect = lower value 0.948 | locus YER167W, strain BCK2, stronger effect = lower value 0.937 | locus YFR010W, strain ubp6, stronger effect = lower value 1 | locus YGL078C, strain dbp3, stronger effect = lower value 0.943 | locus YGL167C, strain pmr1, stronger effect = lower value 1.01 | locus YGL173C, strain kem1, stronger effect = lower value 1.01 | locus YGL227W, strain vid30, stronger effect = lower value 1.01 | locus YGL240W, strain doc1, stronger effect = lower value 0.998 | locus YGL248W, strain PDE1, stronger effect = lower value 0.952 | locus YGL253W, strain hxk2, stronger effect = lower value 1 | locus YGR252W, strain gcn5, stronger effect = lower value 0.972 | locus YHR013C, strain ard1, stronger effect = lower value 1.03 | locus YHR027C, strain rpn1, stronger effect = lower value 1.01 | locus YHR079C, strain IRE1 (second series), stronger effect = lower value 0.989 | locus YHR079C, strain IRE1, stronger effect = lower value 0.96 | locus YHR094C, strain hxt1, stronger effect = lower value 0.989 | locus YHR129C, strain ARP1, stronger effect = lower value 0.95 | locus YHR142W, strain chs7, stronger effect = lower value 0.981 | locus YHR200W, strain rpn10, stronger effect = lower value 0.968 | locus YIL066C, strain RNR3, stronger effect = lower value 0.9 | locus YIL073C, strain SPO22, stronger effect = lower value 0.91 | locus YIL125W, strain kgd1, stronger effect = lower value 0.934 | locus YIR030C, strain dcg1, stronger effect = lower value 0.979 | locus YJL092W, strain hpr5, stronger effect = lower value 0.998 | locus YJL095W, strain BCK1 (second series), stronger effect = lower value 1.01 | locus YJL095W, strain BCK1, stronger effect = lower value 0.808 and 0.979 | locus YJL115W, strain asf1, stronger effect = lower value 1.01 | locus YJL129C, strain trk1, stronger effect = lower value 1 | locus YJL134W, strain LCB3, stronger effect = lower value 1.02 | locus YJL154C, strain vps35, stronger effect = lower value 1.01 | locus YJL164C, strain tpk1, stronger effect = lower value 0.994 | locus YJL166W, strain qcr8, stronger effect = lower value 0.978 | locus YJL168C, strain set2, stronger effect = lower value 0.978 | locus YJL187C, strain SWE1 (second series), stronger effect = lower value 0.971 | locus YJL187C, strain SWE1, stronger effect = lower value 1 | locus YJR043C, strain POL32, stronger effect = lower value 0.98 | locus YJR066W, strain TOR1, stronger effect = lower value 0.949 | locus YKL009W, strain mrt4, stronger effect = lower value 0.945 | locus YKL068W, stronger effect = lower value 0.978 | locus YKL085W, strain MDH1 (second series), stronger effect = lower value 0.932 | locus YKL085W, strain MDH1, stronger effect = lower value 0.932 | locus YKL160W, strain elf1, stronger effect = lower value 0.992 | locus YKR026C, strain gcn3, stronger effect = lower value 0.983 | locus YKR091W, strain srl3, stronger effect = lower value 1.01 | locus YLL001W, strain dnm1, stronger effect = lower value 0.998 | locus YLL026W, stronger effect = lower value 1.01 | locus YLL041C, strain sdh2, stronger effect = lower value 1 | locus YLR027C, strain aat2, stronger effect = lower value 0.997 | locus YLR039C, strain RIC1, stronger effect = lower value 0.717 | locus YLR058C, strain SHM2, stronger effect = lower value 0.994 | locus YLR102C, strain apc9, stronger effect = lower value 0.985 | locus YLR113W, strain HOG1, stronger effect = lower value 0.968 | locus YLR221C, strain rsa3, stronger effect = lower value 0.979 | locus YLR258W, strain gsy2, stronger effect = lower value 1 | locus YLR262C, strain YPT6 (second series), stronger effect = lower value 0.896 | locus YLR262C, strain YPT6, stronger effect = lower value 0.709 | locus YLR268W, strain sec22, stronger effect = lower value 0.923 | locus YLR320W, strain mms22, stronger effect = lower value 0.9 | locus YLR342W, strain FKS1 (second series), stronger effect = lower value 0.864 | locus YLR342W, strain FKS1, stronger effect = lower value 1.01 | locus YLR357W, strain rsc2, stronger effect = lower value 1.03 | locus YLR370C, strain arc18, stronger effect = lower value 1.02 | locus YLR384C, strain iki3, stronger effect = lower value 1 | locus YML016C, strain PPZ1, stronger effect = lower value 1.01 | locus YML032C, strain rad52, stronger effect = lower value 0.948 | locus YML120C, strain ndi1, stronger effect = lower value 1 | locus YML124C, strain tub3, stronger effect = lower value 0.985 | locus YMR058W, strain fet3, stronger effect = lower value 1.01 | locus YMR078C, strain ctf18, stronger effect = lower value 0.974 | locus YMR125W, strain sto1, stronger effect = lower value 1.01 | locus YMR129W, stronger effect = lower value 1.03 | locus YMR205C, strain PFK2, stronger effect = lower value 0.966 | locus YMR231W, strain pep5, stronger effect = lower value 0.984 | locus YMR307W, strain GAS1, stronger effect = lower value 0.795 | locus YNL067W, strain RPL9B, stronger effect = lower value 0.986 | locus YNL183C, strain NPR1, stronger effect = lower value 0.96 | locus YNL209W, strain ssb2, stronger effect = lower value 1.01 | locus YNL233W, strain BNI4, stronger effect = lower value 0.874 | locus YNL248C, strain rpa49, stronger effect = lower value 0.997 | locus YNL250W, strain rad50, stronger effect = lower value 0.956 | locus YNL271C, strain bni1, stronger effect = lower value 0.936 | locus YNL298W, strain CLA4, stronger effect = lower value 0.924 | locus YNL307C, strain MCK1, stronger effect = lower value 0.914 | locus YNL322C, strain KRE1 (second series), stronger effect = lower value 1.01 | locus YNL322C, strain KRE1, stronger effect = lower value 1 | locus YNR049C, strain mso1, stronger effect = lower value 1.01 | locus YOL006C, strain TOP1, stronger effect = lower value 0.683 | locus YOL012C, strain htz1 0.956 | locus YOL147C, strain pex11, stronger effect = lower value 0.945 | locus YOR001W, strain rrp6, stronger effect = lower value 0.984 | locus YOR061W, strain CKA2, stronger effect = lower value 0.967 | locus YOR069W, strain VPS5, stronger effect = lower value 0.978 | locus YOR070C, strain gyp1, stronger effect = lower value 0.992 | locus YOR080W, strain dia2, stronger effect = lower value 1.01 | locus YOR083W, strain WHI5, stronger effect = lower value 0.966 | locus YOR106W, strain vam3, stronger effect = lower value 0.973 | locus YOR136W, strain idh2, stronger effect = lower value 0.959 | locus YOR144C, strain elg1, stronger effect = lower value 0.969 | locus YOR231W, strain MKK1, stronger effect = lower value 0.993 | locus YOR265W, strain rbl2, stronger effect = lower value 1.01 | locus YOR270C, strain vph1, stronger effect = lower value 0.844 | locus YOR290C, strain snf2, stronger effect = lower value 0.972 | locus YOR316C, strain cot1, stronger effect = lower value 0.983 | locus YPL055C, strain LGE1, stronger effect = lower value 0.938 | locus YPL078C, strain atp4, stronger effect = lower value 0.991 | locus YPL106C, strain sse1, stronger effect = lower value 1.01 | locus YPL240C, strain hsp82, stronger effect = lower value 1.02 | locus YPL256C, strain CLN2, stronger effect = lower value 0.957 | locus YPR119W, strain clb2, stronger effect = lower value 0.978 | locus YPR141C, strain kar3, stronger effect = lower value 0.973 | locus YPR163C, strain tif3, stronger effect = lower value 0.97 | locus YPR167C, strain met16, stronger effect = lower value 0.995
